Results on eight sequences are retold here after publication PMC7862700, “An all-to-all approach to the identification of sequence-specific readers for epigenetic DNA modifications on cytosine”.

Holding throughout (experiment): DAPPL (digital affinity profiling via proximity ligation, sequencing); 10 mM Tris-HCl pH 7.5, 50 mM NaCl, 1 mM DTT, 4% glycerol, room temperature, 30 min; GST-TFs on glutathione beads, 16-mer random dsDNA library, 0.1% formaldehyde crosslink after washing; high values mean tight binding
Holding throughout (settings): protein: recombinant; tags: N-terminal GST; dsDNA, one strand shown

One assay concerns the target T1, FLI1 (Homo sapiens, UniProt Q01543 1-452).
T1 sequence: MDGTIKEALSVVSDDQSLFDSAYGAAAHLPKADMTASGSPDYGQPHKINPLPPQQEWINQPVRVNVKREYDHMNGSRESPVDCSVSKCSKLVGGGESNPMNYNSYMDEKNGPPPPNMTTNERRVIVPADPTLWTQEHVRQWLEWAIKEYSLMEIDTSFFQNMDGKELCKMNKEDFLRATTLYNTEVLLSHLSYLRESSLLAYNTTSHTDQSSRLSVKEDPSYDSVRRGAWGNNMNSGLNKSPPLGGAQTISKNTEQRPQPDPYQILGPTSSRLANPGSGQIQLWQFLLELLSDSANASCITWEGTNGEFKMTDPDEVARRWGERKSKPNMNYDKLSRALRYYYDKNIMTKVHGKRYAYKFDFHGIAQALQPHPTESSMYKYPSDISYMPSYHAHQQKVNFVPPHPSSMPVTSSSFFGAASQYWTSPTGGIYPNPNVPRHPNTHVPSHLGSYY
In outline:
(§1)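 A tag-only sample was pooled with DNA-barcoded human transcription factors that had been expressed in yeast as GST fusions and captured on glutathione beads. The pools were incubated for 30 min at room temperature with 200 nmole of a random double-stranded 16-mer DNA library in Tris/NaCl/DTT/glycerol buffer, then washed, crosslinked with 0.1% formaldehyde, proximity-ligated (BsaI/T4 ligase, 1 h, 37 °C), PCR-amplified and sequenced on an Illumina NextSeq500. Binding signal is each hexamer's read frequency for a factor divided by its frequency for the tag-only sample.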

The target of a further assay is T2, ELK1 (Homo sapiens, UniProt P19419 1-428).
T2 sequence: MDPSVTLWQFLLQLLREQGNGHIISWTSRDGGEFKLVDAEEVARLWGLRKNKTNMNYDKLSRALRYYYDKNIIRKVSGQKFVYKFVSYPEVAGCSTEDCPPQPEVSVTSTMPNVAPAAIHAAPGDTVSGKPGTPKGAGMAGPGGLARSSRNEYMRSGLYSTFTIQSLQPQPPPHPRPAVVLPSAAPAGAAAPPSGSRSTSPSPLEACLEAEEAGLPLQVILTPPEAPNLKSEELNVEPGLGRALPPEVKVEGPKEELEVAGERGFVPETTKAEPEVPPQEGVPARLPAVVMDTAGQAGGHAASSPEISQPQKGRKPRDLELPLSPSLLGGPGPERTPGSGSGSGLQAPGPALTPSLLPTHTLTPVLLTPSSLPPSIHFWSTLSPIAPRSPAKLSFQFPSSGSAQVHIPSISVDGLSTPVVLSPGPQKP
The essentials:
as §1

The next assay has as its target T3, GABPA (Homo sapiens, UniProt Q06546 1-454).
T3 sequence: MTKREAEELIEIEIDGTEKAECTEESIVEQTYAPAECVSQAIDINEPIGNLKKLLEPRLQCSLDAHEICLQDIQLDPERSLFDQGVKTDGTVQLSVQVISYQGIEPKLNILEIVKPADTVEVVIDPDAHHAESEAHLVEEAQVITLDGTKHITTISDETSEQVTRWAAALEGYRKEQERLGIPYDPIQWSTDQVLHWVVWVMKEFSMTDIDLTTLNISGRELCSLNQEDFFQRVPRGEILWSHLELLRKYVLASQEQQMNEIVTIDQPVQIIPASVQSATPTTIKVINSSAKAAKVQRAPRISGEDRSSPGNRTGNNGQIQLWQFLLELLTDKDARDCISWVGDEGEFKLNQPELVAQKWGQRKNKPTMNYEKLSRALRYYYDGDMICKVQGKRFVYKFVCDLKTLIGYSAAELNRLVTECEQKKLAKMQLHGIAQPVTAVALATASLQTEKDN
The essentials:
as §1

A further assay deals with T4, ERG (Homo sapiens, UniProt P11308 1-479).
T4 sequence: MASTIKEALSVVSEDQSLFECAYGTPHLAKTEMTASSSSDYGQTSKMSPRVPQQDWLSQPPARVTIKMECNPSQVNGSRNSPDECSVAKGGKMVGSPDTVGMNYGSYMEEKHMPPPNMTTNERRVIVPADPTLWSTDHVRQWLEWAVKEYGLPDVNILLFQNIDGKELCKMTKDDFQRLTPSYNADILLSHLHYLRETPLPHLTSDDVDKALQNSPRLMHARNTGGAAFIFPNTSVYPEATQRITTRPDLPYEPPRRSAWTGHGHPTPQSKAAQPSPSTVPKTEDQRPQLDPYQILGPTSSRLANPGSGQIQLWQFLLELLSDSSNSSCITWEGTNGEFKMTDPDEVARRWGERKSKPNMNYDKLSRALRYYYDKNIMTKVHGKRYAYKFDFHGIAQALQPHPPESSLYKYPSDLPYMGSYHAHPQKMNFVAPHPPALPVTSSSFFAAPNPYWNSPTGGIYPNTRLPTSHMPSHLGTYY
The essentials: as §1

The target in a further assay is ELF1 (Homo sapiens, UniProt P32519 1-619). The essentials:
as §1

A further assay deals with T5, EHF (Homo sapiens, UniProt Q9NZC4 1-300).
T5 sequence: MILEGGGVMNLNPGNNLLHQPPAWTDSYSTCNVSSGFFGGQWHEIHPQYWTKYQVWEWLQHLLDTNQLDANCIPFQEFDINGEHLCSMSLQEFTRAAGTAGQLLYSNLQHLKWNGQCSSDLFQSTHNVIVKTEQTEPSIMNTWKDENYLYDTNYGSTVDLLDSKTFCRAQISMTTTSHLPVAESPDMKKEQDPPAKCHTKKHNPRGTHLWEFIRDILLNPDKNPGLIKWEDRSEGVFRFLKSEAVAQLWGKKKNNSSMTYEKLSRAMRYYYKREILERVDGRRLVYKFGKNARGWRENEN
In outline:
as §1

The next assay addresses SPI1 (Homo sapiens, UniProt P17947 1-270). The essentials: as §1
For the next assay, the target named is SPIB (Homo sapiens, UniProt Q01892 1-262). In outline:
as §1

Another assay addresses T6, ELK3 (Homo sapiens, UniProt P41970 1-407).
T6 sequence: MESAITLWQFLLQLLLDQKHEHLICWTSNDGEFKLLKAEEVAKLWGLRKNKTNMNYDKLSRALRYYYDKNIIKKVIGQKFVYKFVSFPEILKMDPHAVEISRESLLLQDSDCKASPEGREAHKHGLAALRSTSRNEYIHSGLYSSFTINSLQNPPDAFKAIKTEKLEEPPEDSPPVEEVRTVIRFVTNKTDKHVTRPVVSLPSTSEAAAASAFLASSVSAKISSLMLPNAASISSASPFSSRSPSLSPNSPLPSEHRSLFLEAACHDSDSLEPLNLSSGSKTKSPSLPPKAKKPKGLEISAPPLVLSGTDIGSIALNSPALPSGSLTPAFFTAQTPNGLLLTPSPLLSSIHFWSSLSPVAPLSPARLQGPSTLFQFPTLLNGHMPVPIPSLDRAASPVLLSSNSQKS
In outline:
as §1

ELF1, sequence (P32519 whole entry): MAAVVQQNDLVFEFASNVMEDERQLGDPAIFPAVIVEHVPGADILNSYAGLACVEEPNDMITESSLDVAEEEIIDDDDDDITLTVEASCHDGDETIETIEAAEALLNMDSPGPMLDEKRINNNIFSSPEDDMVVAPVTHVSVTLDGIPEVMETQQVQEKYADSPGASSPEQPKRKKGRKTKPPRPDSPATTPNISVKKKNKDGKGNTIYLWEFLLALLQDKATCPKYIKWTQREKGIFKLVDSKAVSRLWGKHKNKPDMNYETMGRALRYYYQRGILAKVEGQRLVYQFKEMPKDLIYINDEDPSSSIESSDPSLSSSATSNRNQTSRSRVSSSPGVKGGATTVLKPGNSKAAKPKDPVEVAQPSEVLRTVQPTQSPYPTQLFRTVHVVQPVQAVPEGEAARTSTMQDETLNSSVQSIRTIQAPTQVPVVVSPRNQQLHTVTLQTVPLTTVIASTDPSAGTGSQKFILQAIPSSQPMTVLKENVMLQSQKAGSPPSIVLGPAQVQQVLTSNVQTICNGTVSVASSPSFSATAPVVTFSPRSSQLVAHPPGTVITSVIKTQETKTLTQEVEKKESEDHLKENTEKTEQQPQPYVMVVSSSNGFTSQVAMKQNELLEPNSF
SPIB, sequence (Q01892 whole entry): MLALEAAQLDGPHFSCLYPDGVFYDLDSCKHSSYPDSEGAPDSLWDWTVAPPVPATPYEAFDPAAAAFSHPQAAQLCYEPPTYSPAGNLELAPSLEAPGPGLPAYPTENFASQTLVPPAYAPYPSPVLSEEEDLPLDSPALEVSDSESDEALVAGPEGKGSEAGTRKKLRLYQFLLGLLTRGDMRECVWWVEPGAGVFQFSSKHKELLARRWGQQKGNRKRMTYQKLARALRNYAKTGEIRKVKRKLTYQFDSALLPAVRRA

For CCTGCA, the binding signal with FLI1 is 1.28 fold enrichment (6-mer frequency, TF over GST control); in the assay with ELK1, 1.3 fold enrichment (6-mer frequency, TF over GST control); in the assay with GABPA it was 1.19 fold enrichment (6-mer frequency, TF over GST control); with ERG, 1.23 fold enrichment (6-mer frequency, TF over GST control); with ELF1, 1.36 fold enrichment (6-mer frequency, TF over GST control); with EHF, 1.42 fold enrichment (6-mer frequency, TF over GST control). Moreover, the binding signal with SPI1 is 1.17 fold enrichment (6-mer frequency, TF over GST control); with SPIB it was 1.24 fold enrichment (6-mer frequency, TF over GST control); with ELK3, 1.23 fold enrichment (6-mer frequency, TF over GST control).
Take GTAACA: the binding signal with FLI1 is 1.24 fold enrichment (6-mer frequency, TF over GST control); with ELK1, 1.1 fold enrichment (6-mer frequency, TF over GST control); in the assay with GABPA, 1.05 fold enrichment (6-mer frequency, TF over GST control); with ERG, 1.06 fold enrichment (6-mer frequency, TF over GST control); with ELF1 it was 1.13 fold enrichment (6-mer frequency, TF over GST control); with EHF it was 1.21 fold enrichment (6-mer frequency, TF over GST control). For the same sequence, the binding signal with SPI1 is 1.12 fold enrichment (6-mer frequency, TF over GST control); with SPIB, 1.03 fold enrichment (6-mer frequency, TF over GST control); with ELK3, 1.19 fold enrichment (6-mer frequency, TF over GST control).
Turning to CTACAA, the binding signal was 1.17 fold enrichment (6-mer frequency, TF over GST control) with FLI1; 1.13 fold enrichment (6-mer frequency, TF over GST control) in the assay with ELK1; 1.2 fold enrichment (6-mer frequency, TF over GST control) in the assay with GABPA; 1.08 fold enrichment (6-mer frequency, TF over GST control) with ERG; 1.13 fold enrichment (6-mer frequency, TF over GST control) in the assay with ELF1; 1.14 fold enrichment (6-mer frequency, TF over GST control) with EHF. Also, the binding signal with SPI1 is 1.09 fold enrichment (6-mer frequency, TF over GST control); with SPIB it was 1.15 fold enrichment (6-mer frequency, TF over GST control); in the assay with ELK3, 1.03 fold enrichment (6-mer frequency, TF over GST control).
Consider CACCCG, for which the binding signal in the assay with FLI1 was 1.14 fold enrichment (6-mer frequency, TF over GST control); with ELK1 it was 1.24 fold enrichment (6-mer frequency, TF over GST control); with GABPA it was 1.18 fold enrichment (6-mer frequency, TF over GST control); in the assay with ERG it was 1.21 fold enrichment (6-mer frequency, TF over GST control); in the assay with ELF1 it was 1.2 fold enrichment (6-mer frequency, TF over GST control); with EHF it was 1.2 fold enrichment (6-mer frequency, TF over GST control). Besides, the binding signal in the assay with SPI1 is 1.12 fold enrichment (6-mer frequency, TF over GST control); in the assay with SPIB, 1.28 fold enrichment (6-mer frequency, TF over GST control); with ELK3 it was 1.17 fold enrichment (6-mer frequency, TF over GST control).
Turning to GACTAC, the binding signal with FLI1 was 1.17 fold enrichment (6-mer frequency, TF over GST control); with ELK1, 1.19 fold enrichment (6-mer frequency, TF over GST control); in the assay with GABPA it was 1.15 fold enrichment (6-mer frequency, TF over GST control); with ERG it was 1.07 fold enrichment (6-mer frequency, TF over GST control); in the assay with ELF1, 1.15 fold enrichment (6-mer frequency, TF over GST control); in the assay with EHF it was 1.12 fold enrichment (6-mer frequency, TF over GST control). Also, the binding signal with SPI1 was 1.12 fold enrichment (6-mer frequency, TF over GST control); with SPIB, 1.19 fold enrichment (6-mer frequency, TF over GST control); with ELK3, 1.1 fold enrichment (6-mer frequency, TF over GST control).
With TGTGAC, the binding signal with FLI1 is 1.05 fold enrichment (6-mer frequency, TF over GST control); in the assay with ELK1, 1.09 fold enrichment (6-mer frequency, TF over GST control); with GABPA, 1.15 fold enrichment (6-mer frequency, TF over GST control); with ERG, 1.08 fold enrichment (6-mer frequency, TF over GST control); with ELF1, 1.16 fold enrichment (6-mer frequency, TF over GST control); with EHF it was 1.01 fold enrichment (6-mer frequency, TF over GST control). For the same sequence, the binding signal with SPI1 was 1.17 fold enrichment (6-mer frequency, TF over GST control); with SPIB, 1.22 fold enrichment (6-mer frequency, TF over GST control); with ELK3, 1.1 fold enrichment (6-mer frequency, TF over GST control).
With TTGATT, the binding signal with FLI1 is 1.48 fold enrichment (6-mer frequency, TF over GST control); with ELK1 it was 1.32 fold enrichment (6-mer frequency, TF over GST control); in the assay with GABPA it was 1.31 fold enrichment (6-mer frequency, TF over GST control); with ERG, 1.29 fold enrichment (6-mer frequency, TF over GST control); in the assay with ELF1, 1.29 fold enrichment (6-mer frequency, TF over GST control); in the assay with EHF it was 1.26 fold enrichment (6-mer frequency, TF over GST control). Also, the binding signal was 1.18 fold enrichment (6-mer frequency, TF over GST control) in the assay with SPI1; 1.26 fold enrichment (6-mer frequency, TF over GST control) in the assay with SPIB; 1.2 fold enrichment (6-mer frequency, TF over GST control) with ELK3.
CCGTAA: the binding signal is 1.09 fold enrichment (6-mer frequency, TF over GST control) in the assay with FLI1; 1.1 fold enrichment (6-mer frequency, TF over GST control) with ELK1; 1.1 fold enrichment (6-mer frequency, TF over GST control) with GABPA; 1.14 fold enrichment (6-mer frequency, TF over GST control) with ERG; 1.09 fold enrichment (6-mer frequency, TF over GST control) in the assay with ELF1; 1.17 fold enrichment (6-mer frequency, TF over GST control) with EHF. The binding signal is 1.13 fold enrichment (6-mer frequency, TF over GST control) in the assay with SPI1; 1.06 fold enrichment (6-mer frequency, TF over GST control) with SPIB; 1.14 fold enrichment (6-mer frequency, TF over GST control) in the assay with ELK3.
